Measured values published in PubChem BioAssay AID1159580 (chemical genetic matrix, 2015).
Screen size: about 5,500 compounds; about 2,000 (36%) were called active. Roughly 18% stayed inconclusive and do not appear here. Rule as the data show it: active = normalized growth mostly below about 0.91 (no sharp cut-off); inconclusive = no clear call, values can overlap the other calls; inactive = mostly above about 0.92. The list shows a part of the results.

Test: chemical genetic growth profiling, strain panel (AID 1159580);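 also: tested at 20 µM; growth read once vehicle control cultures reached saturation at 30 °C; 1 = growth at the plate median or of vehicle wells; lower values mean less growth of the strain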
Conditions: growth OD
[1] = S. cerevisiae deletion strains, locus YAL040C, strain CLN3, hits give low values
[2] = S. cerevisiae deletion strains, locus YCL061C, strain MRC1 (second series), hits give low values
[3] = S. cerevisiae deletion strains, locus YDR150W, strain NUM1, hits give low values
[4] = S. cerevisiae deletion strains, locus YDR363W, strain ESC2, hits give low values
[5] = S. cerevisiae deletion strains, locus YER002W, strain NOP16, hits give low values
[6] = S. cerevisiae deletion strains, locus YGR078C, strain PAC10, hits give low values
[7] = S. cerevisiae deletion strains, locus YGR229C, strain SMI1, hits give low values
[8] = S. cerevisiae deletion strains, locus YMR263W, strain SAP30, hits give low values
[9] = S. cerevisiae deletion strains, locus YNL128W, strain TEP1, hits give low values
[10] = S. cerevisiae deletion strains, locus YNL153C, strain GIM3, hits give low values
[11] = S. cerevisiae deletion strains, locus YNL175C, strain NOP13, hits give low values
[12] = S. cerevisiae deletion strains, locus YNL197C, strain WHI3, hits give low values
[13] = S. cerevisiae deletion strains, locus YNL224C, strain SQS1, hits give low values
[14] = S. cerevisiae deletion strains, locus YOR083W, strain WHI5 (second series), hits give low values
[15] = S. cerevisiae deletion strains, locus YPL055C, strain LGE1, hits give low values
[16] = S. cerevisiae deletion strains, locus YDL101C, strain DUN1, hits give low values
[17] = S. cerevisiae deletion strains, locus YHR030C, strain SLT2, hits give low values
[18] = S. cerevisiae deletion strains, locus YAL013W, strain DEP1, hits give low values
[19] = S. cerevisiae deletion strains, locus YJR075W, strain HOC1, hits give low values
[20] = S. cerevisiae deletion strains, locus YPL241C, strain CIN2, hits give low values
[21] = S. cerevisiae deletion strains, locus YBR229C, strain ROT2, hits give low values
[22] = S. cerevisiae deletion strains, locus YEL061C, strain CIN8, hits give low values
[23] = S. cerevisiae deletion strains, locus YHR087W, strain rtc3, hits give low values
[24] = S. cerevisiae deletion strains, locus YJR043C, strain POL32, hits give low values
[25] = S. cerevisiae deletion strains, locus YLR039C, strain RIC1, hits give low values
[26] = S. cerevisiae deletion strains, locus YLR058C, strain SHM2 (second series), hits give low values
[27] = S. cerevisiae deletion strains, locus YLR085C, strain ARP6, hits give low values
[28] = S. cerevisiae deletion strains, locus YLR262C, strain YPT6, hits give low values
[29] = S. cerevisiae deletion strains, locus YML094W, strain GIM5, hits give low values
[30] = S. cerevisiae deletion strains, locus YMR219W, strain ESC1, hits give low values
[31] = S. cerevisiae deletion strains, locus YNL298W, strain CLA4 (second series), hits give low values
[32] = S. cerevisiae deletion strains, locus YNL322C, strain KRE1, hits give low values
[33] = S. cerevisiae deletion strains, locus YNR030W, strain Alg12, hits give low values
[34] = S. cerevisiae deletion strains, locus YPR135W, strain CTF4, hits give low values
[35] = S. cerevisiae strains, strain wild type, hits give low values

Measured: normalized growth

Cc1ccc(OCC(O)C(C)NC(C)C)c2c1CCC2 (stereo not drawn)
inactive: [1] 0.989 | [2] 0.993 | [3] 1.01 | [4] 0.961 | [5] 0.977 | [6] 0.982 | [7] 1.01 | [8] 1 | [9] 0.985 | [10] 1 | [11] 0.982 | [12] 0.972 | [13] 1 | [14] 1 | [15] 1

O=C(NC(=S)NNc1ncc(C(F)(F)F)cc1Cl)c1cccs1
active: S. cerevisiae deletion strains, locus YAR019C, strain CDC15, hits give low values 0.665 | S. cerevisiae deletion strains, locus YBL105C, strain PKC1, hits give low values 0.764 | S. cerevisiae deletion strains, locus YBR135W, strain CKS1, hits give low values 0.604 | S. cerevisiae deletion strains, locus YBR136W, strain MEC1, hits give low values 0.537 | S. cerevisiae deletion strains, locus YBR160W, strain CDC28, hits give low values 0.692 | S. cerevisiae deletion strains, locus YDL017W, strain CDC7, hits give low values 0.727 | S. cerevisiae deletion strains, locus YDL028C, strain MPS1, hits give low values 0.537 | [16] 0.576 | S. cerevisiae deletion strains, locus YDL108W, strain KIN28, hits give low values 0.726 | S. cerevisiae deletion strains, locus YDL132W, strain cdc53, hits give low values 0.588 | S. cerevisiae deletion strains, locus YDL214C, strain PRR2, hits give low values 0.218 | S. cerevisiae deletion strains, locus YDR052C, strain DBF4, hits give low values 0.581 | S. cerevisiae deletion strains, locus YDR054C, strain cdc34, hits give low values 0.492 | S. cerevisiae deletion strains, locus YDR226W, strain ADK1, hits give low values 0.527 | S. cerevisiae deletion strains, locus YDR477W, strain SNF1, hits give low values 0.31 | S. cerevisiae deletion strains, locus YER123W, strain YCK3, hits give low values 0.17 | S. cerevisiae deletion strains, locus YER133W, strain GLC7, hits give low values 0.37 | S. cerevisiae deletion strains, locus YFL009W, strain cdc4, hits give low values 0.51 | S. cerevisiae deletion strains, locus YFL029C, strain CAK1, hits give low values 0.59 | S. cerevisiae deletion strains, locus YFR003C, strain YPI1, hits give low values 0.738 | S. cerevisiae deletion strains, locus YFR019W, strain FAB1, hits give low values 0.384 | S. cerevisiae deletion strains, locus YFR028C, strain CDC14, hits give low values 0.482 | S. cerevisiae deletion strains, locus YGR040W, strain KSS1, hits give low values 0.28 | S. cerevisiae deletion strains, locus YGR052W, strain FMP48, hits give low values 0.171 | S. cerevisiae deletion strains, locus YGR092W, strain DBF2, hits give low values 0.163 | [17] 0.287 | S. cerevisiae deletion strains, locus YHR079C, strain IRE1, hits give low values 0.294 | S. cerevisiae deletion strains, locus YHR082C, strain KSP1, hits give low values 0.296 | S. cerevisiae deletion strains, locus YHR205W, strain SCH9, hits give low values 0.244 | S. cerevisiae deletion strains, locus YIL147C, strain SLN1, hits give low values 0.609 | S. cerevisiae deletion strains, locus YJL095W, strain BCK1, hits give low values 0.244 | S. cerevisiae deletion strains, locus YJL128C, strain PBS2, hits give low values 0.328 | S. cerevisiae deletion strains, locus YJL157C, strain FAR1, hits give low values 0.198 | S. cerevisiae deletion strains, locus YJR016C, strain ILV3, hits give low values 0.624 | S. cerevisiae deletion strains, locus YJR066W, strain TOR1 (second series), hits give low values 0.15 | S. cerevisiae deletion strains, locus YJR066W, strain TOR1, hits give low values 0.237 | S. cerevisiae deletion strains, locus YKL048C, strain ELM1, hits give low values 0.256 | S. cerevisiae deletion strains, locus YKL067W, strain YNK1, hits give low values 0.17 | S. cerevisiae deletion strains, locus YKL101W, strain HSL1, hits give low values 0.242 | S. cerevisiae deletion strains, locus YKL193C, strain SDS22, hits give low values 0.629 | S. cerevisiae deletion strains, locus YKL203C, strain TOR2, hits give low values 0.234 | S. cerevisiae deletion strains, locus YLR113W, strain HOG1, hits give low values 0.252 | S. cerevisiae deletion strains, locus YLR133W, strain CKI1, hits give low values 0.251 | S. cerevisiae deletion strains, locus YLR403W, strain SFP1, hits give low values 0.123 | S. cerevisiae deletion strains, locus YML070W, strain DAK1, hits give low values 0.247 | S. cerevisiae deletion strains, locus YMR001C, strain CDC5, hits give low values 0.549 | S. cerevisiae deletion strains, locus YMR205C, strain PFK2 (second series), hits give low values 0.23 | S. cerevisiae deletion strains, locus YMR277W, strain FCP1, hits give low values 0.413 | S. cerevisiae deletion strains, locus YNL006W, strain LST8, hits give low values 0.714 | S. cerevisiae deletion strains, locus YNL020C, strain ARK1, hits give low values 0.211 | S. cerevisiae deletion strains, locus YNL161W, strain CBK1, hits give low values 0.533 | S. cerevisiae deletion strains, locus YNL183C, strain NPR1, hits give low values 0.195 | S. cerevisiae deletion strains, locus YNL207W, strain RIO2, hits give low values 0.6 | S. cerevisiae deletion strains, locus YNL222W, strain SSU72, hits give low values 0.559 | S. cerevisiae deletion strains, locus YNL307C, strain MCK1 (second series), hits give low values 0.146 | S. cerevisiae deletion strains, locus YOL078W, strain AVO1, hits give low values 0.585 | S. cerevisiae deletion strains, locus YOL136C, strain PFK27, hits give low values 0.276 | S. cerevisiae deletion strains, locus YOR061W, strain CKA2, hits give low values 0.242 | S. cerevisiae deletion strains, locus YOR119C, strain RIO1, hits give low values 0.237 | S. cerevisiae deletion strains, locus YOR231W, strain MKK1, hits give low values 0.256 | S. cerevisiae deletion strains, locus YOR329C, strain SCD5, hits give low values 0.727 | S. cerevisiae deletion strains, locus YPL031C, strain PHO85, hits give low values 0.441 | S. cerevisiae deletion strains, locus YPL153C, strain RAD53, hits give low values 0.283 | S. cerevisiae deletion strains, locus YPL204W, strain HRR25, hits give low values 0.315 | S. cerevisiae deletion strains, locus YPL209C, strain IPL1, hits give low values 0.736 | S. cerevisiae deletion strains, locus YPL256C, strain CLN2, hits give low values 0.367 | S. cerevisiae deletion strains, locus YPR025C, strain CCL1, hits give low values 0.745 | S. cerevisiae deletion strains, locus YPR106W, strain ISR1, hits give low values 0.472 | S. cerevisiae deletion strains, locus YPR111W, strain DBF20, hits give low values 0.453 | S. cerevisiae deletion strains, strain NNK1, hits give low values 0.492 | S. cerevisiae deletion strains, strain TSCII, hits give low values 0.524

NCCS(=O)O
inactive: [18] 1.01 | [1] 0.998 | [2] 1.01 | [3] 1 | [4] 1.02 | [5] 1 | [7] 1 | [19] 1.01 | [8] 1.01 | S. cerevisiae deletion strains, locus YMR307W, strain GAS1, hits give low values 1.01 | [11] 1 | [12] 1 | [13] 0.991 | [14] 1.03 | [20] 1

CC(=O)c1ccccc1OC(=O)c1c(-c2c(Cl)cccc2Cl)noc1C
inactive: [18] 0.996 | [21] 0.994 | S. cerevisiae deletion strains, locus YCL061C, strain MRC1, hits give low values 0.996 | [16] 1.02 | [3] 0.882 | [22] 1.01 | [6] 1.01 | [7] 0.998 | [17] 0.834 | [23] 0.988 | [24] 0.984 | [19] 1.01 | S. cerevisiae deletion strains, locus YKL190W, strain CNB1, hits give low values 0.995 | [25] 0.923 | [26] 1 | [27] 0.985 | [28] 0.935 | [29] 1.04 | [30] 1 | [8] 0.991 | [9] 1 | [10] 1 | [31] 1.02 | [32] 1.01 | [33] 1 | [15] 1.02 | [20] 0.996 | [34] 1.12 | [35] 1.01

Cc1onc(-c2ccccc2)c1C(=O)On1c(-c2ccccc2)nc2ccccc2c1=O
inactive: [18] 0.963 | [21] 0.988 | [16] 0.944 | [3] 0.902 | [22] 0.933 | [6] 0.953 | [23] 1.05 | [24] 0.987 | [19] 0.92 | [26] 0.979 | [29] 0.934 | [30] 0.953 | [8] 0.932 | [9] 0.961 | [10] 1 | [15] 0.973
active: S. cerevisiae deletion strains, locus YDL134C, strain PPH21, hits give low values 0.922 | [17] 0.196 | [25] 0.236 | [27] 0.537 | [28] 0.21 | [31] 0.816 | [32] 0.928 | [33] 0.852 | S. cerevisiae deletion strains, locus YOL006C, strain TOP1, hits give low values 0.63 | [20] 0.82 | [34] 0.368 | [35] 0.888
